About 420 (0.61%) of roughly 69,000 compounds showed an effect of 50% or more. The list comes from a sample in which strong results are over-represented; it also holds similar structures and randomly drawn compounds.
Target: T1, Histidine--tRNA ligase (Leishmania infantum) (UniProt A4I591)
T1 sequence (whole entry): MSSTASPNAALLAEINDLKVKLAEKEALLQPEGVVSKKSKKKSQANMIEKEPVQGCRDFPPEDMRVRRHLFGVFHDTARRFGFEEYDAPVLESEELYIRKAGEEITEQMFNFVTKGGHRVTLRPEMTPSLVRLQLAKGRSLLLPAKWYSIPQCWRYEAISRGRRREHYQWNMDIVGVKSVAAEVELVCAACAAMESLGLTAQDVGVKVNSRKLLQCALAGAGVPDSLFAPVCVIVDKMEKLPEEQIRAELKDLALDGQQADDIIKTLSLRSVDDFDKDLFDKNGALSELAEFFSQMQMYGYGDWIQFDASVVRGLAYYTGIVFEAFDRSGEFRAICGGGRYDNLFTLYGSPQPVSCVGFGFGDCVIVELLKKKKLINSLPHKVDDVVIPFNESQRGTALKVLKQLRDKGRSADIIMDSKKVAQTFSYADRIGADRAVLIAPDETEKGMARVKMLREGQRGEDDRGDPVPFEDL
Test: Leishmania infantum Histidine tRNA synthetase (LdHisRS)
Type: functional
Set-up: scale not given: in the data most compounds retested in dose-response had high values
Conditions: 30 µM

SMILES	Percent Effect [%]
COc1ccc2c(c1)c(C(=O)Nc1n[nH]c(C(C)C)n1)cn2C(C)C	22.9
O=C1[C@H]2CN(CC3CC3)C[C@H]2CN1c1ccsc1	3.01
Cc1noc(C)c1CN1CC[C@H]2OCC[C@@]2(C(=O)N2CCCO2)C1	17.6
COc1ccc2c(c1)c(C(=O)Nc1nnn[nH]1)cn2C	18.8
COc1ccc(CCN)cc1-c1ccc(O)cc1	-4.22
Clc1cc(CN2CCCN3CCCC3C2)c2ncccc2c1 (stereo not given)	62.9
CCNCCc1nc2cc(F)ccc2[nH]1	25.8
CN1C(Cn2cccn2)C[C@@H]2CN(Cc3cccnc3)CC[C@@H]21 (stereo not given in full)	13.7
CNCCc1nc2cc(Cl)ccc2[nH]1	14.6
CNc1ncccc1CN1CCN2CCN(C)CC2C1 (stereo not given)	6.33
c1cc(COC[C@]23COC[C@H]2CN(Cc2ccsc2)C3)ccn1	10.1
CNCCc1nc2cc(F)ccc2[nH]1	55.3
COc1ccc(CCN)cc1-c1ccc(S(C)(=O)=O)cc1	23.9
CNC(=O)[C@H]1C[C@@H]2CN(c3cc(OC)ncn3)C[C@@H]2N1C(C)C	-7.02
O=C1[C@H]2CN(Cc3ccccn3)C[C@H]2CN1c1ccsc1	6.42
Cc1cccc2cc(CN3CCCN4CCC[C@H]4C3)c(=O)[nH]c12	17.5
COc1ccc(CCN)cc1-c1ccc(C(N)=O)cc1	71.8
COc1ccc2c(c1)c(C(=O)Nc1nnn[nH]1)cn2C(C)C	52.1
O=C1[C@@H]2CCN(C3CCC3)C[C@@H]2OCCN1Cc1ccncc1	17.2
c1cnc(N2CCO[C@H]3CN(CC4CCOCC4)C[C@H]32)nc1	11.7

From ChEMBL document CHEMBL3988442, “University of Dundee, Small-Polar-MMV Screening Library” (2021)
